The results in this text go back to PubChem BioAssay AID588397 (National Center for Advancing Translational Sciences (NCATS), 2011).

Each structure is given as a SMILES string. In all, about 1,300 compounds went through this assay and about 1,000 (77%) were called active. About 7% were inconclusive and are not listed. Calls come from the whole dose curve; as a rule, active = well fitted inhibition curve with a large enough effect; inconclusive = small, poorly fitted or top-dose-only effect; inactive = no such curve, though single readings can be large or run the other way. The set was probably picked from earlier hits. This is one part of the list.
% is set by controls: 0 for no effect and ±100 for the full control effect; potency is the fitted concentration of half-maximal effect.

The assay is described as follows: qHTS of small molecules that selectively kill Giardia lamblia: Hit Validation.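 Note: viability measured as ATP content by luminescence so killing lowers signal; trophozoites exposed to compounds for 48 h anaerobically at 37 °C; nearly all actives have a fitted effect of over 65% in size.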 The note with it: Giardia lamblia trophozoite viability, dose-response; series mostly up to 38.3 µM; activity change, negative = killing: at the top concentration. The procedure, abridged: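 Anaerobic 48 hrs incubation at 37 deg C of 100 trophozoites/well with test compounds; ATPLite 1-Step luminescence, 15-30 min RT, reports cellular ATP as viability.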
Turning to `O=C(COc1cccnc1[N+](=O)[O-])Nc1ccc2c(c1)OCO2`, the Potency is 5160 nM (active).
Same read-out and setting: to `Cc1ccccc1Cn1nnc2c1C(=O)c1ccccc1C2=O` belongs 2900 nM (active).
On to `Cc1ccc([N+](=O)[O-])c(C(=O)Nc2cccnc2Cl)c1`, for which the “activity change, negative = killing” value is -9.71% (inactive).
Take `CC(=O)NC(Cc1ccc(F)cc1)C(=O)NC1CCN(c2ncccc2[N+](=O)[O-])CC1` (configuration not stated): the Potency is 1830 nM (active).
`C[C@@H]1CN([C@@H](C)CO)C(=O)c2cccc(NS(=O)(=O)c3cccs3)c2O[C@H]1CN(C)Cc1ccc(C(F)(F)F)cc1`: the Potency is 3650 nM (active).
Still for that read-out and setting: to `O=C1c2ccccc2C(=O)c2c1ccc1c(=O)n(C3CCCCC3)[nH]c21` belongs 2310 nM (active).
`CC(C)(C)C1C/C(=C/c2ccccn2)C(=O)/C(=C/c2ccccn2)C1` (configuration not stated): the Potency is 6500 nM (active).
Still for that read-out and setting: to `Cc1ccc(-c2nc3ncccc3o2)cc1NC(=O)c1ccc([N+](=O)[O-])o1` belongs 918 nM (active).
`COc1cc2c(cc1OC)CN(Cc1cc(=O)oc3c(C)c(C)ccc13)CC2`: the “activity change, negative = killing” value was 5.4% (inactive).
`COc1ccc(OC)c(NC(=O)N2CCc3ccccc3C2)c1`: the “activity change, negative = killing” value is -4.77% (inactive).
For `CCN(CC)CCNC(=O)c1ccc(NC(=O)COc2ccc3c(c2)CCC3)cc1`, the “activity change, negative = killing” value is -8.63% (inactive).
Still for that read-out and setting: the figure for `COc1cc(/C=C(\NC(=O)c2ccccc2)C(=O)NCCO)c([N+](=O)[O-])cc1OC` is 18.6% (inactive).
For the molecule `COc1cccc(/C=C/c2ccc3ccccc3[n+]2C)c1OC`, the Potency was 5790 nM (active).
With `Cc1ccc(CSc2nc3ccncc3[nH]2)cc1`, the Potency is 259 nM (active).
For the molecule `Cc1ccnn1CC(=O)N/N=C/c1ccc([N+](=O)[O-])s1`, the Potency was 3650 nM (active).
Same read-out and setting: to `O=C(Cc1ccccc1)Nc1nnc(-c2cccs2)s1` belongs 1450 nM (active).
With `O=C(Nc1ccc(Br)cn1)c1ccc([N+](=O)[O-])o1`, the Potency is 1630 nM (active).
As for `Cc1cc(C)c(-n2[nH]nnc2=S)c(C)c1`, the “activity change, negative = killing” value was -11.9% (inactive).
`Cc1ccc(-c2cc(C(=O)N/N=C/c3ccc([N+](=O)[O-])o3)c3ccccc3n2)o1`: the Potency was 1030 nM (active).
Still for that read-out and setting: to `CN(C)C(=O)c1cc([N+](=O)[O-])cc([N+](=O)[O-])c1N(C)C` belongs 818 nM (active).
For the molecule `O=[N+]([O-])c1ncccc1Oc1nc(-c2cccnc2)nc2ccccc12`, the Potency is 2050 nM (active).
On the same count and under the same terms, the figure for `COc1ccc(Cn2cnc([N+](=O)[O-])c2)cc1[N+](=O)[O-]` is 3260 nM (active); for `O=[n+]1c2c(n([O-])c3cc(Br)ccc31)CCCC2` it is 2310 nM (active).
For `COc1ccc(/C=C/c2ccc3ccccc3n2)c(OC)c1`, the Potency is 2310 nM (active).
Take `COc1ccccc1NC(=O)C(=O)N/N=C/c1ccc([N+](=O)[O-])s1`: the Potency is 2050 nM (active).
The same measure, in the same setting: the figure for `Nc1nc2ccccc2n1/N=C/c1ccc([N+](=O)[O-])s1` is 410 nM (active); for `O=C(N/N=C/c1ccc([N+](=O)[O-])s1)C(O)c1ccccc1` (configuration not stated) it is 2900 nM (active); for `Cc1ccc(/C=N/Nc2ccnc3cc(Cl)ccc23)c(C)c1` it is 365 nM (active).
With `CC(=O)c1ccc(NC(=O)COC(=O)c2ccccc2N=Nc2ccc(N(C)C)cc2)cc1`, the Potency is 3260 nM (active).
For `O=[N+]([O-])c1ccc(CN2CCN(c3ccc(Cl)cc3)CC2)o1`, the Potency was 729 nM (active).
Turning to `COc1ccc(-c2nc(CSCC(=O)NC3CCCC3)c(C)o2)cc1OC`, the “activity change, negative = killing” value is -30.1% (inactive).
For `N/C(=N\c1nc2ccccc2o1)NC(=O)C(Cc1ccccc1)N1C(=O)c2ccccc2C1=O` (configuration not stated), the Potency was 1830 nM (active).
The same measure, in the same setting: the figure for `Cc1ccc(-n2nnnc2CNC(=O)c2ccc([N+](=O)[O-])o2)cc1C` is 918 nM (active).
Take `O=C(N/N=C/c1ccc([N+](=O)[O-])o1)C(O)c1ccccc1` (configuration not stated): the Potency was 4100 nM (active).
Same read-out and setting: the figure for `O=[N+]([O-])c1ccc(/C=C/c2ccnc3ccccc23)c([N+](=O)[O-])c1` is 7290 nM (active); for `O=C(N/N=C/c1ccc([N+](=O)[O-])o1)c1cn(-c2ccccc2)nc1-c1ccc(Cl)cc1` it is 1030 nM (active).
On the same count and under the same terms, the figure for `O=C(c1ccc([N+](=O)[O-])o1)N1CCN(Cc2ccccc2)CC1` is 6500 nM (active); for `COCCn1c(C)cc(C(=O)COc2ccc(C)nc2[N+](=O)[O-])c1C` it is 918 nM (active).
On the same count and under the same terms, to `O=C(Cc1csc(Nc2nc(=S)[nH]c3ccccc23)n1)NCCCN1CCN(c2ccccc2F)CC1` belongs 14500 nM (active).
For `FC(F)(F)c1ccc2c(c1)N1CCCC1CN2` (configuration not stated), the Potency was 1450 nM (active).
Same read-out and setting: to `COCCn1c(C)cc(C(=O)COc2cccnc2[N+](=O)[O-])c1C` belongs 1300 nM (active); to `O=C(Nc1ccc(N2CCCC2)c(Cl)c1)c1ccc([N+](=O)[O-])o1`, 1830 nM (active).
Same read-out and setting: the figure for `CCOC(=O)c1nc(C(=O)NCc2ccc(C)cc2)nc2ccccc12` is 7290 nM (active); for `Cc1cc2[nH]c3c(c[n+](C)c4ccccc34)c2cc1C` it is 1160 nM (active); for `CC(NC(=O)c1ccc([N+](=O)[O-])o1)C12CC3CC(CC(C3)C1)C2` (configuration not stated) it is 918 nM (active).
Still for that read-out and setting: the figure for `COc1ccc(CNC(=O)CSc2ccsc2[N+](=O)[O-])cc1` is 1630 nM (active); for `O=C(Nc1ccc(OCC(=O)N2CCOCC2)cc1)c1ccccc1F` it is 7290 nM (active).
As to `O=C1CC(c2ccc(F)cc2)CC2=C1C(c1ccc([N+](=O)[O-])o1)Nc1ccccc1N2` (configuration not stated), the Potency was 163 nM (active).
As to `O=C(CN1CCN(c2ccccc2)CC1)Nc1scc2c1c(=O)oc1ccccc12`, the “activity change, negative = killing” value is -5.04% (inactive).
As to `CCS(=O)(=O)N1Cc2ccccc2CC1C(=O)Nc1ccccc1OC` (configuration not stated), the “activity change, negative = killing” value was -4.77% (inactive).
As for `CC(C)c1ccc(Nc2nnc(SCC(=O)Nc3ncc(S(=O)(=O)c4ccc([N+](=O)[O-])cc4)s3)s2)cc1`, the Potency is 2050 nM (active).
On the same count and under the same terms, to `CCOC(=O)Cc1csc(NC(=S)NC(=O)c2ccc(C)cc2)n1` belongs 7290 nM (active).
The same measure, in the same setting: to `CC(=O)NC(Cc1cccc(C)c1)C(=O)NC1CCN(c2ncccc2[N+](=O)[O-])CC1` (configuration not stated) belongs 4600 nM (active); to `COc1cccc(CSc2nc3ccncc3[nH]2)c1`, 1630 nM (active); to `COc1cc(/C=C2\SC(=O)N(Cc3ccc(F)cc3)C2=O)cc([N+](=O)[O-])c1O`, 1830 nM (active).
The same measure, in the same setting: the figure for `COc1ccc(/C=C/c2ccc3ccccc3n2)cc1OC` is 4600 nM (active); for `Cc1ccccc1/C=N/Nc1ccnc2cc(Cl)ccc12` it is 326 nM (active).
For the molecule `CC(=O)Nc1ccc(S(=O)(=O)N(CCc2ccccc2)CC(=O)N/N=C/c2ccc(C(=O)O)cc2)cc1`, the “activity change, negative = killing” value was -25.4% (inactive).
Still for that read-out and setting: the figure for `CCc1nn2c(=O)c(S(=O)(=O)Nc3ccc(Cl)cc3)c(C)nc2s1` is -12.1% (inactive).
Take `O=[N+]([O-])c1nn(-c2ccc(Cl)cc2)n(O)c1=NCc1ccncc1`: the Potency is 3650 nM (active).
Same read-out and setting: to `COc1cc2nc(N3CCN(C)CC3)nc(NC3CC3)c2cc1OC` belongs 365 nM (active).
Take `Cc1ccc(NC(=S)N/N=C/c2ccc([N+](=O)[O-])s2)cc1`: the Potency is 2310 nM (active).
